Bioassay records deposited in PubChem by National Center for Advancing Translational Sciences (NCATS).
The list is not random: actives were taken first. Their share in the collection is about 10%.
HP1b binding inh – blocks HP1-beta chromodomain binding to methylated histone tails. Potency, µM (doses to about 114 µM), inactives show top-dose activity change, negative = inhibition, hits mostly inhibitors. 0.56% of 390,000 active. AlphaScreen HP1-beta / biotin-H3K9me3 peptide binding. AID 540317. P83916; also: potency is read from the fitted curve at half-maximal effect; nearly all actives have a fitted effect of over 70% in size
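Compound inhibition of the preformed complex between 50 nM HP1-beta and 50 nM biotinylated H3K9me3 peptide was read by AlphaScreen. Buffer was PBS pH 7.4 with 0.01% Tween-20. Incubations ran 30 min at room temperature, with 10 ug/mL donor/acceptor beads.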
Six1-Eya2 inh – inhibitors of human Six1/Eya2 interaction; Q15475+O00167; AlphaScreen GST-Six1/His-Eya2 binding, biochemical; stronger effect = lower value; activity change, % (concentration not given with the values); 0.56% of 360,000 active; AID 651725; in the data active = activity change below about -65%; inconclusive = mostly about -30% to -63%; also: % is scaled to controls: 0 for no effect and ±100 for the full control effect
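AlphaScreen with GST-Six1 and His-Eya2 (5X mix: 250 nM and 500 nM), glutathione donor and nickel acceptor beads; buffer 50 mM Tris pH 8.0, 300 mM NaCl, 1 mM TCEP; 1 h at 37 C in the dark.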
CtBP-E1A blk – blocks the CtBP interaction with E1A. AlphaScreen GST-E1A/His-CtBP binding, 1536-well; stronger effect = lower value. activity change, % (no concentration beside the values). 0.49% of 340,000 active; in the data active = activity change below about -65%; inconclusive = mostly about -30% to -63%; also: % is scaled to controls: 0 for no effect and ±100 for the full control effect
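Steps: dispense buffer (Tris pH 8.0, NaCl 300 mM, TCEP 1 mM, BSA, Tween 20); add 5X protein mix (GST-E1A, His-CtBP, 125 nM each); pin 23 nL compound; 2 h at 37 °C, dark; add 5X beads (50 ug/mL); 1 h; read.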
JMJD2A Tudor inh – blocks the human JMJD2A Tudor domain; AID 504339; 4.4% of 390,000 active; Potency, µM (doses to about 114 µM), for inactives: at the top dose activity change, negative = inhibition, actives largely listed as inhibitors; AlphaScreen JMJD2A-Tudor / H3K4me3 peptide binding; also: potency is read from the fitted curve at half-maximal effect; % is scaled to controls: 0 for no effect and ±100 for the full control effect; nearly all actives have a fitted effect of over 50% in size
G9a block – blocks human histone lysine methyltransferase G9a. Q96KQ7. G9a H3K9 monomethylation, AlphaScreen, 2 h. Potency, µM (series often up to 102 µM), inactives show at the highest dose activity, negative = inhibition, actives largely listed as inhibitors. 8.8% of 350,000 active. AID 504332; also: potency is read from the fitted curve at half-maximal effect; % is scaled to controls: 0 for no effect and ±100 for the full control effect; nearly all actives have a fitted effect of over 75% in size
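G9a (20 nM) was preincubated 15 min with compound, then reacted 2 h at room temperature with 500 nM biotin-H3K9 peptide and 20 µM SAM. Monomethyl-H3K9 detected by AlphaScreen using anti-H3K9me1 antibody.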
BAZ2B inh – inhibitors of human BAZ2B bromodomain; Q9UIF8; AlphaScreen BAZ2B-H3K14Ac peptide displacement; Potency, µM (highest dose often 114 µM), without a hit: top-dose activity change, negative = inhibition, hits mostly inhibitors; 4.4% of 360,000 active; AID 504333; also: potency is read from the fitted curve at half-maximal effect; % is scaled to controls: 0 for no effect and ±100 for the full control effect; nearly all actives have a fitted effect of over 60% in size
Target sequence (Q9UIF8 whole entry, looked up): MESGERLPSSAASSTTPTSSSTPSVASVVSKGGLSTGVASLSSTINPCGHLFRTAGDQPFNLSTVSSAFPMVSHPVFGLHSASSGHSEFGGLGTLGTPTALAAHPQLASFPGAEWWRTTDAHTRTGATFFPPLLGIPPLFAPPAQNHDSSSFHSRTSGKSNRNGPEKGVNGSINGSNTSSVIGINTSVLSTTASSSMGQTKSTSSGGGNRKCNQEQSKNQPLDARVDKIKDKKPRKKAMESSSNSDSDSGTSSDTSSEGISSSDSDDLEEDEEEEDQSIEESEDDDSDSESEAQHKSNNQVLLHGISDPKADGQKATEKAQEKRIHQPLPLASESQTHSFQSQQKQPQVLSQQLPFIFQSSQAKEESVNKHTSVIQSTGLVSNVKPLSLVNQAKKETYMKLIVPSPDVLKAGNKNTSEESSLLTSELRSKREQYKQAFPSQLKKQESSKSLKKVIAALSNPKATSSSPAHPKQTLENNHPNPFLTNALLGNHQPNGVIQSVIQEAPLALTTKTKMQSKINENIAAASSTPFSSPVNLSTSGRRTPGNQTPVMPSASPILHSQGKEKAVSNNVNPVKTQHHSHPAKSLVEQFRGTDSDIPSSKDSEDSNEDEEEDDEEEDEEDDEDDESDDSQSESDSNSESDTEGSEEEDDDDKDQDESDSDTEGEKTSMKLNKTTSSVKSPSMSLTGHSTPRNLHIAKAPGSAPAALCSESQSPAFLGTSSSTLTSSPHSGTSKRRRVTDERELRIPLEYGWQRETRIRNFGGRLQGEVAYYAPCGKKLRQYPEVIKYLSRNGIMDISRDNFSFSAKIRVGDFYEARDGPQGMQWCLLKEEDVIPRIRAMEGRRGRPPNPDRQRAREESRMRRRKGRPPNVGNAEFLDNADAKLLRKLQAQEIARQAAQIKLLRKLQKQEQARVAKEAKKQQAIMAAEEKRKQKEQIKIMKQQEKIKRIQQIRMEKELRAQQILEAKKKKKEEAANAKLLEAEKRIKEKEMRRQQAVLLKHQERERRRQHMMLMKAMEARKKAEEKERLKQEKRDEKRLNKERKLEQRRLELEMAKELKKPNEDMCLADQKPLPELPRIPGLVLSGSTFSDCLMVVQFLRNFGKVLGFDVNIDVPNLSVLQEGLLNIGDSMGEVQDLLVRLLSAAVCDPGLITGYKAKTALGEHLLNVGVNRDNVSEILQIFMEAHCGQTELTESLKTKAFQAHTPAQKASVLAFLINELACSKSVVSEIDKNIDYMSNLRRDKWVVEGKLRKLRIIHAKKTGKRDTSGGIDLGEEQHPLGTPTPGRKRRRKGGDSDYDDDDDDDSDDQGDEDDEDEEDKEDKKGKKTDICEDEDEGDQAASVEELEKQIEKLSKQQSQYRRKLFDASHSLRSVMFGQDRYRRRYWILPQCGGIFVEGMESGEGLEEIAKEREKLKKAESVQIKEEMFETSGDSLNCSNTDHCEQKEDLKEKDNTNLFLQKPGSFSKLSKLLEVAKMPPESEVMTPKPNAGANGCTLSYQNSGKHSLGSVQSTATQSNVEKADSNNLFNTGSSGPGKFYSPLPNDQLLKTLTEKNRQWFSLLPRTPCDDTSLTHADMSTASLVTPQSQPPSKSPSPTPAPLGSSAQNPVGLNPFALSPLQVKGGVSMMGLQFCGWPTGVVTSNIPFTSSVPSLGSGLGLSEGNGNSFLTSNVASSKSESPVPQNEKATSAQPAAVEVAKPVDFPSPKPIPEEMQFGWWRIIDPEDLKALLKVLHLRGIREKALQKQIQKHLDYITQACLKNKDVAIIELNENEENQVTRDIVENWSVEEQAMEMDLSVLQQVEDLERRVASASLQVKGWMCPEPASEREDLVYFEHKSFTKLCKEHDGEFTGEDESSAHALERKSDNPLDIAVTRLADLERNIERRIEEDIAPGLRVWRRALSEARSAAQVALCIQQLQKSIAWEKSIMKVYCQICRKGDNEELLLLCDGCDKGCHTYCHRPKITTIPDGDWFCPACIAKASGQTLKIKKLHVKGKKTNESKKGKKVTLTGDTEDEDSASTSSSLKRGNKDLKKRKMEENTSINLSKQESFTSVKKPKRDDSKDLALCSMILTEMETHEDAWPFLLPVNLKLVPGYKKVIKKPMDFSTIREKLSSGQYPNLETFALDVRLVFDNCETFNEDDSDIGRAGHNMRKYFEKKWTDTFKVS
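AlphaScreen displacement: compounds (up to 110uM) incubated 30 min at room temperature with a preformed 50 nM BAZ2B/50 nM biotinylated H3K14Ac peptide complex in PBS pH 7.4 with Tween-20. Donor and acceptor beads at 10 ug/mL final added, 20 min light-protected before reading.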
Numbers without * were called inactive; [ ] = another dose, or the depositor's remark. Unless noted, calls follow the shape of the dose curve; as a rule, active = well fitted inhibition curve with a large enough effect; inconclusive = small, poorly fitted or top-dose-only effect; inactive = no such curve, though single readings can be large or run the other way.

COc1ccc(C(=O)/C=C/c2ccc(N3CCCCC3)c([N+](=O)[O-])c2)c(OC)c1 was read as HP1b binding inh 16µM*, Six1-Eya2 inh 28, CtBP-E1A blk 0, JMJD2A Tudor inh 10µM*, G9a block 8.9µM* and BAZ2B inh 8.9µM*.
For CCn1c(=O)c(C(=O)CN(C)Cc2cccc(OC)c2OC)c(N)n(Cc2ccccc2)c1=O the results were HP1b binding inh inconclusive, Six1-Eya2 inh -4, CtBP-E1A blk 2, JMJD2A Tudor inh inconclusive, G9a block 25µM* and BAZ2B inh -6%.
Screening Cc1ccc(S(=O)(=O)Nc2cc(Cl)c3oc4c(c3c2)CCCC4)cc1 returned HP1b binding inh 11%, JMJD2A Tudor inh -19%, G9a block -28%[59 µM] and BAZ2B inh -37%.
For O=C1Nc2ccccc2/C1=C/c1ccc([N+](=O)[O-])cc1 the results were HP1b binding inh 31%, Six1-Eya2 inh 2, CtBP-E1A blk 5, JMJD2A Tudor inh -1%, G9a block -4% and BAZ2B inh -11%.
S=C(Nc1ccccc1)c1nc2ccccc2s1 was read as HP1b binding inh inconclusive, Six1-Eya2 inh -13, JMJD2A Tudor inh 40µM*, G9a block inconclusive and BAZ2B inh -38%.
`CC(=O)NS(=O)(=O)c1ccc2c(c1)C(=O)c1cc(S(=O)(=O)NC(C)=O)ccc1-2` gave HP1b binding inh 2%, Six1-Eya2 inh -5, JMJD2A Tudor inh -5%, G9a block 9%[0.501 µM] and BAZ2B inh -10%.
`COc1ccc(-c2cnc(C)o2)cc1S(=O)(=O)Nc1ccc(OC(F)(F)F)cc1` gave HP1b binding inh 31%, JMJD2A Tudor inh -20%, G9a block 7%[12.7 µM] and BAZ2B inh inconclusive.
`Cn1nnnc1SCCNCc1ccc(OCc2ccccc2Cl)cc1` gave HP1b binding inh 31%, JMJD2A Tudor inh -23%, G9a block -31%[59 µM] and BAZ2B inh -18%.
For O=C(Cc1ccc(Cl)cc1)NCCc1csc2nc(-c3ccccc3F)nn12 the results were HP1b binding inh 22%[57 µM], JMJD2A Tudor inh -7%, G9a block 4%[59 µM] and BAZ2B inh 2%.
`COc1ccc(OC)c2sc(NC(=O)C3=COCCO3)nc12` gave HP1b binding inh 33%, Six1-Eya2 inh -2, CtBP-E1A blk -8, JMJD2A Tudor inh -4%, G9a block -6% and BAZ2B inh 7%.
`CC1=C(C(=O)OCC2CCCO2)C(c2ccncc2)C2=C(CC(C)(C)CC2=O)N1` (stereo not drawn) gave HP1b binding inh -7%, Six1-Eya2 inh 4, CtBP-E1A blk 2, JMJD2A Tudor inh inconclusive, G9a block -2%[59 µM] and BAZ2B inh -4%.
Screening CCCCCC(=O)Nc1sc(C)c(C)c1C#N returned HP1b binding inh inconclusive, Six1-Eya2 inh 17, CtBP-E1A blk 0, JMJD2A Tudor inh -9%, G9a block 3.2µM* and BAZ2B inh -29%.
For CC1CC(C)(C)N(C(=O)NC2CCCCC2)c2ccccc21 (stereo not drawn) the results were HP1b binding inh 20%, Six1-Eya2 inh 11, CtBP-E1A blk 4, JMJD2A Tudor inh -12%, G9a block -9%[59 µM] and BAZ2B inh 7%.
`C[C@H](CO)N1C[C@H](C)[C@@H](CN(C)C)Oc2c(NS(=O)(=O)c3ccccc3)cccc2C1=O` gave HP1b binding inh 29%, Six1-Eya2 inh 6, CtBP-E1A blk 3 and JMJD2A Tudor inh -21%.
`Cc1ccc(Nc2nc(-c3ccccc3)c(CC(=O)O)s2)cc1` gave HP1b binding inh -23%, Six1-Eya2 inh 2, JMJD2A Tudor inh 2%[11.4 µM], G9a block 45µM* and BAZ2B inh -27%.
Screening O=C(O)c1cc2c(cc1NC(=O)c1ccccc1C(F)(F)F)OCCCO2 returned HP1b binding inh 25%, Six1-Eya2 inh 4, CtBP-E1A blk -4, JMJD2A Tudor inh -7%, G9a block 1% and BAZ2B inh -26%.
`COC(=O)c1[nH]c(C)c(/C(O)=C2\C(=O)C(=O)N(CCN3CCOCC3)C2c2ccc(C)o2)c1C` (stereo not drawn) gave HP1b binding inh 9%, Six1-Eya2 inh 1, CtBP-E1A blk -13, JMJD2A Tudor inh inconclusive, G9a block 45µM* and BAZ2B inh -19%.
Screening ClCC1=Nc2cccc3cccc(c23)N1 returned G9a block inconclusive and BAZ2B inh 79µM*.
Cc1cccc2sc(NC(=O)C3=NN(c4ccccc4)C(=O)CC3)nc12 was read as HP1b binding inh 36%, Six1-Eya2 inh -5, JMJD2A Tudor inh -7%, G9a block 50µM* and BAZ2B inh -3%.
COc1ccc(Cl)cc1C(=O)NNC(=O)c1csc(N2CCOCC2)n1 was read as HP1b binding inh 29%, Six1-Eya2 inh 2, CtBP-E1A blk 5, JMJD2A Tudor inh -17%, G9a block 20%[0.501 µM] and BAZ2B inh 8%.
`COc1ccc(NC(=S)NNS(=O)(=O)c2ccc3ccccc3c2)c(OC)c1` gave HP1b binding inh inconclusive, Six1-Eya2 inh 2, CtBP-E1A blk 2, JMJD2A Tudor inh 25µM* and BAZ2B inh inconclusive.
Screening Cc1cc(=O)n2[nH]c(-c3ccsc3-n3c(C)ccc3C)cc2n1 returned HP1b binding inh 9%, Six1-Eya2 inh -22, CtBP-E1A blk -17, JMJD2A Tudor inh -8%[11.4 µM] and BAZ2B inh 45µM*.
Screening COCCN(C(=O)CSc1ncccn1)c1c(N)n(Cc2ccccc2)c(=O)[nH]c1=O returned HP1b binding inh 17%, Six1-Eya2 inh 6, CtBP-E1A blk -3, JMJD2A Tudor inh 3%, G9a block -9% and BAZ2B inh -8%.
`COc1c(O)cc2c(c1O)[C@@H]1O[C@H](CO)[C@@H](O)[C@H](O)[C@H]1OC2=O` gave HP1b binding inh 44%, Six1-Eya2 inh -2, JMJD2A Tudor inh 3%, G9a block 9%[2.33 µM] and BAZ2B inh -1%.
For CCC1CCCCN1C(=O)CCS(=O)(=O)c1cc2c(cc1C)NC(=O)CO2 (stereo not drawn) the results were HP1b binding inh inconclusive, JMJD2A Tudor inh inconclusive, G9a block 8.9µM* and BAZ2B inh inconclusive.
Screening COc1ncc2nc(-c3ccc(F)cc3)c(=O)n(C[C@H]3CCCO3)c2n1 returned G9a block -5%[12.7 µM].
